Assay results taken from PubChem BioAssay AID1690 (NMMLSC, 2009).
Measured potencies and affinities stand elsewhere. Calls of active or inactive are those of the source.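 The calls were made as follows: active = combined score above 51, weighing potency under 20 µM and fitted curve span over 20%; inactive = the rest.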

What follows are compounds tested against Broad substrate specificity ATP-binding cassette transporter ABCG2 (Homo sapiens) (UniProt Q9UNQ0) (assay: ABCG2 efflux pump inhibitors, dose response, Ig-MXP3 cells, flow cytometry (AID 1690)). Conditions: JC-1 efflux; series mostly up to 33.3 µM; inhibition: at the top concentration.
Broad substrate specificity ATP-binding cassette transporter ABCG2 (Homo sapiens), sequence (Q9UNQ0 whole entry, looked up): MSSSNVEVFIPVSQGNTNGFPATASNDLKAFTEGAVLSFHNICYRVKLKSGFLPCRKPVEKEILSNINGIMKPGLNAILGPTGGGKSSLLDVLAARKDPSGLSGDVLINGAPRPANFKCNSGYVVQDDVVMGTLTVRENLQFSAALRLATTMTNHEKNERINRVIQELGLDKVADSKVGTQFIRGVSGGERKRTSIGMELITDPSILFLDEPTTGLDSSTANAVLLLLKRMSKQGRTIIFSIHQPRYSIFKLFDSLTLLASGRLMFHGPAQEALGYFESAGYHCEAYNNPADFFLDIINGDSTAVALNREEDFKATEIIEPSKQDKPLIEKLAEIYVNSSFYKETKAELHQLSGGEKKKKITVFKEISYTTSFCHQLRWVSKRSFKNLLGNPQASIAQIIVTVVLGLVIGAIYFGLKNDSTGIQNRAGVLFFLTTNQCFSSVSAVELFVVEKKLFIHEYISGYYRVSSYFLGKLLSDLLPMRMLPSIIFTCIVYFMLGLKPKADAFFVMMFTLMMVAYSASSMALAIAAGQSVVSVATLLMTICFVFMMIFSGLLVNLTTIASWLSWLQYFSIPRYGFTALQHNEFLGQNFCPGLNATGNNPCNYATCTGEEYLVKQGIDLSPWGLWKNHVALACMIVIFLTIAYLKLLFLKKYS

inhibition, inactive:
CCOC(=O)c1sc2cc([N+](=O)[O-])cc(SCC(C)C)c2c1N -5.78% [at 66.6 µM]
COc1ccc(CCNC(=O)COC(=O)/C=C/c2ccc(OC)c(OC)c2)cc1 51.7%
COC(=O)c1cc(NC(=O)c2ccccc2)c(=O)oc1/C=C/Nc1ccc(Oc2ccccc2)cc1 -230% [at 66.6 µM]
N#CC(C#N)=C1C=C2C=C(N3CCOCC3)CCC2CC1 (stereo unspecified) 57.5%
CCCCN1/C(=C/c2ccc3ccccc3[n+]2CC)Sc2ccccc21 100% [at 66.6 µM]
COc1ccccc1Nc1nc2nonc2nc1N1CCCCC1C (stereo unspecified) 9.37% [at 66.6 µM]
CCN(CC)C1=CC2=CC(=C(C#N)C#N)CCC2CC1 (stereo unspecified) 100% [at 66.6 µM]
CCN1/C(=C\C=C\c2oc3ccc4ccccc4c3[n+]2CC)Oc2ccc3ccccc3c21 46.5% [at 66.6 µM]
CNc1nc2cc([N+](=O)[O-])c([N+](=O)[O-])cc2nc1NC 80.2% [at 11.1 µM]
Cc1nc2cc(-c3cccc(F)c3)nn2c(N2CCN(C(=O)c3ccco3)CC2)c1C 74.5%
CN(C)c1ccc(/C=C2\SC(=S)N(Nc3ncc(C(F)(F)F)cc3Cl)C2=O)cc1 58.1%
CC(=O)Nc1ccc(Nc2ccc(S(=O)(=O)C(F)(F)F)cc2[N+](=O)[O-])cc1 42.1%
N#CC(C#N)=C1C=C2C=C(N3CCCCCC3)CCC2CC1 (stereo unspecified) 100%
CN1CCN(C2=CC3=CC(=C(C#N)C#N)CCC3CC2)CC1 (stereo unspecified) 30.5%
COc1ccc(/C=N/NC(=O)c2cccnc2)cc1CN1CCN(c2ccc(F)cc2)CC1 60%
CCCCn1c(O)c(N=Nc2ccccn2)c2ccccc21 85.4% [at 66.6 µM]
